Experimental findings from PubChem BioAssay (EPA / NIEHS) are described below.

As usually defined, the AC50 is the midpoint of the concentration-response curve, whichever way the signal moves.

A short description of assay [1]: APR_HepG2_P-H2AX_72hr: Apredica 72-hour HepG2 Assay for H2AX Phosphorylation (AID 2282916).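 Further: phospho-histone H2A.x immunostain intensity per cell marking DNA damage.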 To be noted: imaging, actives raise or lower the signal. The gist of the method: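 Human hepatoma HepG2 cells are dosed across ten concentrations (0.39 to 200 uM, 0.5% v/v DMSO) and incubated 72 hr. Phospho-histone H2A.x is then detected by antibody staining alongside c-Jun and Hoechst, and quantified by automated fluorescence imaging.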

Assay [2] can be described thus: APR_HepG2_MitoMembPot_72hr: Apredica 72-hour HepG2 Assay for Mitochondrial Membrane Potential (AID 2282917). To be noted: imaging, actives raise or lower the signal. The gist of the method:
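Membrane potential read by MitoTracker Red CMXRos (250 nM, 30 min, pre-fixation) fluorescence imaging of HepG2 after 72 hr exposure. Ten concentrations, 0.39–200 uM, duplicate wells, 0.5% DMSO; fitted in both directions against DMSO baseline.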

A short description of assay [3]: APR_HepG2_MitoticArrest_72hr: Apredica 72-hour HepG2 Assay for Mitotic Arrest (AID 2282918). Conditions: high-content imaging, actives raise or lower the signal. The gist of the method:
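HepG2 cells treated 72 h at 0.39–200 uM, 0.5% DMSO final; formaldehyde-fixed, stained with Hoechst 33342 and phospho-histone H3 antibody, imaged by high-content fluorescence; bidirectional fit versus DMSO.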

Assay [4] is described as follows: APR_HepG2_MicrotubuleCSK_72hr: Apredica 72-hour HepG2 Assay for Microtubule CSK Stabilty (AID 2282919). Conditions: HepG2 microtubule cytoskeleton, high-content imaging, actives raise or lower the signal. The gist of the method:
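High-content imaging of alpha-tubulin staining in fixed HepG2 cells after 72 hr treatment with ten concentrations from 0.39 to 200 uM (0.5% DMSO). Fitting was bidirectional against DMSO; taxol served as positive control.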

The nature of assay [5]: APR_HepG2_P-H2AX_24hr: Apredica 24-hour HepG2 Assay for H2AX Phosphorylation (AID 2282920). Conditions: high-content imaging, actives raise or lower the signal. A digest of the protocol: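 HepG2 cells dosed 24 h at 0.39–200 uM (10 points, duplicate, 0.5% DMSO final). Formaldehyde-fixed and permeabilized, then immunostained for phospho-H2A.x with Hoechst. Fluorescence quantified by high-content imaging, fitted bidirectionally versus DMSO.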

Assay [6] is described as follows: APR_HepG2_StressKinase_72hr: Apredica 72-hour HepG2 Assay for Stress Kinase (AID 2282921). Conditions: HepG2 stress kinase (phospho-c-Jun) imaging, actives raise or lower the signal. A digest of the protocol:
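After a 72 h compound treatment spanning 0.39 to 200 uM, formaldehyde-fixed cells are labelled for phosphorylated c-Jun and nuclei, imaged by automated fluorescence microscopy, and activity is fitted in both directions relative to DMSO controls.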

Assay [7] can be described thus: APR_HepG2_StressKinase_24hr: Apredica 24-hour HepG2 Assay for Stress Kinase (AID 2282922). To be noted: HepG2 stress kinase (phospho-c-Jun) imaging, actives raise or lower the signal. A digest of the protocol:
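High-content imaging of phospho-c-Jun immunofluorescence in fixed, permeabilized HepG2 cells after 24 h dosing. Ten concentrations, 0.39 to 200 uM, run in duplicate at 0.5% v/v DMSO; gain or loss of signal versus DMSO.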

Assay [8] in a line: APR_HepG2_p53Act_72hr: Apredica 72-hour HepG2 Assay for p53 Activation (AID 2282923).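 Further: average cellular p53 protein immunofluorescence intensity in HepG2 cells.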 Conditions: high-content imaging, actives raise or lower the signal. A digest of the protocol: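 Imaging-based endpoint: after 72 hr compound exposure (up to 200 uM, 0.5% DMSO), fixed and permeabilized monolayers were labelled with anti-p53 antibody and imaged; signal change in either direction was fitted relative to DMSO controls.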

Assay [9] in a line: APR_HepG2_MitoMass_72hr: Apredica 72-hour HepG2 Assay for Mitochondrial Mass (AID 2282924).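 Further: MitoTracker Red CMXRos stain intensity per cell imaged as mitochondrial mass.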 Conditions: high-content imaging, actives raise or lower the signal. A digest of the protocol:
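Readout is imaged MitoTracker Red (250 nM, 30 min, pre-fixation) signal, fitted bidirectionally against DMSO baseline. Human HepG2 liver cells received compound 0.39–200 uM in duplicate for 72 hr, final DMSO 0.5%.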

The nature of assay [10]: APR_HepG2_NuclearSize_72hr: Apredica 72-hour HepG2 Assay for Nuclear Size (AID 2282925). To be noted: high-content imaging, actives raise or lower the signal. The gist of the method: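 Nuclear size was read by high-content imaging of Hoechst 33342 stain after formaldehyde fixation. Compounds ran 72 h on HepG2 at 0.39 to 200 uM, with final DMSO 0.5% v/v. Curves fitted both directions relative to DMSO control.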

The nature of assay [11]: ATG_CRE_CIS: Attagene CIS-FACTORIAL HepG2 Assay for human cAMP Responsive Element (CRE) binding protein 3 (AID 2282926). To be noted: HepG2 CRE cis-reporter, Attagene multiplexed mRNA; actives raise or lower the signal. The gist of the method: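 Induced reporter mRNA from a CRE cis element, measured in HepG2 among many multiplexed units at 24 h. Detection used RT-PCR plus capillary electrophoresis of fluorescent fragments; DMSO served as negative control.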

Assay [12] has as its target CCAAT/enhancer-binding protein beta (Homo sapiens) (UniProt P17676). As to the kind of experiment: ATG_C_EBP_CIS: Attagene CIS-FACTORIAL HepG2 Assay for human CCAAT/Enhancer Binding Protein (C/EBP) beta (AID 2282927). Conditions: HepG2 Attagene cis-factorial transcription factor reporter; actives raise or lower the signal. A digest of the protocol: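 Endogenous transcription factor activity in human liver HepG2 cells is inferred from induction of a CEBPB-linked reporter mRNA. Exposure lasts 24 h; activity is fitted in both directions relative to DMSO.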

The nature of assay [13]: ATG_CMV_CIS: Attagene CIS-FACTORIAL HepG2 Assay for human CMV (Internal Marker) (AID 2282928).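 Further: endpoint acts as a background internal control marker rather than a target.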 To be noted: HepG2 CMV promoter reporter, transcription factor profiling; actives raise or lower the signal. A digest of the protocol:
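Bidirectional fits against DMSO are applied to reporter mRNA, read by RT-PCR with capillary electrophoresis, from HepG2 cells exposed 24 h. The endpoint serves as an internal CMV background marker within the cis-factorial reporter panel.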

Assay [14] in a line: ATG_DR4_LXR_CIS: Attagene CIS-FACTORIAL HepG2 Assay for human Liver X Receptor (LXR), DR4 submotif (AID 2282929). To be noted: HepG2 Attagene DR4 cis-reporter, mRNA transcription; actives raise or lower the signal. The gist of the method:
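Transiently transfected HepG2 liver cells; cis-regulated reporters; 24 h dosing. RT-PCR plus CE read-out of reporter mRNA. DMSO baseline, bidirectional curve fitting.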

The target in assay [15] is Aryl hydrocarbon receptor (Homo sapiens) (UniProt P35869). As to the kind of experiment: ATG_Ahr_CIS: Attagene CIS-FACTORIAL HepG2 Assay for human Aryl Hydrocarbon Receptor (Ahr) (AID 2282930). To be noted: HepG2 AhR cis-factorial reporter transcription; actives raise or lower the signal. The gist of the method:
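Transient MRTU transfection of HepG2 → 24 h compound exposure → total RNA, oligo(dT) RT → PCR, 6-FAM extension, HpaI cut → CE fluorescence. DMSO = baseline; bidirectional curve fit.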

Assay [16] can be described thus: ATG_AP_2_CIS: Attagene CIS-FACTORIAL HepG2 Assay for human Activator Protein 2 (AP-2) (AID 2282932). Conditions: HepG2 AP-2 cis-reporter, Attagene transcription factor profiling; actives raise or lower the signal. A digest of the protocol: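 Endogenous transcription factor activity is reported through transfected multiplex reporter constructs in HepG2, after 24 h of compound exposure. Transcripts were quantified by RT-PCR and capillary electrophoresis of fluorescent fragments. Bidirectional fit against DMSO.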

Assay [17] is described as follows: ATG_BRE_CIS: Attagene CIS-FACTORIAL HepG2 Assay for human Bone Morphogenetic Protein (BMP) Response Element (BRE) (AID 2282933). To be noted: HepG2 BMP response element reporter, Attagene transcription factor profiling; actives raise or lower the signal. The gist of the method: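 HepG2 cells transiently transfected with CIS reporter units (endogenous TF activity, BMP response element), dosed 24 h. Reporter mRNA quantified by RT-PCR, fluorescent labelling and capillary electrophoresis; bidirectional fit vs DMSO baseline.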

For assay [18], the target named is Retinoic acid receptor alpha (Homo sapiens) (UniProt P10276). The assay is described as follows: ATG_DR5_RAR_CIS: Attagene CIS-FACTORIAL HepG2 Assay for human Retinoic Acid Receptor Alpha (RARE), DR5 submotif (AID 2282934). To be noted: HepG2 Attagene cis-factorial RARE DR5 reporter, mRNA; actives raise or lower the signal. The gist of the method:
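Transient MRTU transfection of HepG2; 24 h compound treatment; TriZol RNA, oligo(dT) RT, PCR, FAM labelling, capillary electrophoresis. Bidirectional fit vs DMSO. Endogenous TF activity at DR5 RARE.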

In assay [19] the target is Transcription factor E2F1 (Homo sapiens) (UniProt Q01094). The assay is described as follows: ATG_E2F_CIS: Attagene CIS-FACTORIAL HepG2 Assay for human E2F Transcription Factor 1 (AID 2282935). To be noted: HepG2 Attagene cis-reporter, E2F reporter RNA transcripts; actives raise or lower the signal. The gist of the method:
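Gain or loss of reporter transcript, fitted against DMSO, reflects E2F1-driven transcription. Transiently transfected HepG2 dosed 24 h before RNA isolation. Quantified by fluorescent RT-PCR products separated by capillary electrophoresis.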

A short description of assay [20]: ATG_AP_1_CIS: Attagene CIS-FACTORIAL HepG2 Assay for human Activator Protein 1 (AP-1) (AID 2282931). Conditions: HepG2 Attagene cis-factorial AP-1 reporter mRNA; actives raise or lower the signal. The gist of the method: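 We transfected HepG2 cells transiently with a set of cis-regulated reporter transcription units, dosed them for 24 h, and quantified reporter mRNA via RT-PCR and capillary electrophoresis, scoring gain or loss of signal relative to DMSO.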

Each structure is given as a SMILES string. Active and inactive are the calls of the source. How the source made its calls: active means hit-call score of the fitted dose curve at least 0.9, where 1 is the maximum; inactive means score below 0.9.

Chain of Retinoic acid receptor alpha (Homo sapiens) (P10276 whole entry, looked up): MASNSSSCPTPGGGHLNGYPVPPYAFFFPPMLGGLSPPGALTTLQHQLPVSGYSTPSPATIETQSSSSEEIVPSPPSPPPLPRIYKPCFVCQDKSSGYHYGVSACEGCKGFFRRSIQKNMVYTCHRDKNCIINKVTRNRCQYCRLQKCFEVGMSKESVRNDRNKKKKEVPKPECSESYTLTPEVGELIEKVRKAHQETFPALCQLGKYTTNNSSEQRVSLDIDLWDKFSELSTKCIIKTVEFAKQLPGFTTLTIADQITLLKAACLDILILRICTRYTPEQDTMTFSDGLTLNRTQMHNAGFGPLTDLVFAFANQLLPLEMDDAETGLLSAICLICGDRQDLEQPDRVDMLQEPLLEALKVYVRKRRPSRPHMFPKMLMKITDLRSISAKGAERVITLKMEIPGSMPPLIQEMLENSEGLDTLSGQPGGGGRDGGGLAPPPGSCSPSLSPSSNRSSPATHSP
Chain of CCAAT/enhancer-binding protein beta (Homo sapiens) (P17676 whole entry, looked up): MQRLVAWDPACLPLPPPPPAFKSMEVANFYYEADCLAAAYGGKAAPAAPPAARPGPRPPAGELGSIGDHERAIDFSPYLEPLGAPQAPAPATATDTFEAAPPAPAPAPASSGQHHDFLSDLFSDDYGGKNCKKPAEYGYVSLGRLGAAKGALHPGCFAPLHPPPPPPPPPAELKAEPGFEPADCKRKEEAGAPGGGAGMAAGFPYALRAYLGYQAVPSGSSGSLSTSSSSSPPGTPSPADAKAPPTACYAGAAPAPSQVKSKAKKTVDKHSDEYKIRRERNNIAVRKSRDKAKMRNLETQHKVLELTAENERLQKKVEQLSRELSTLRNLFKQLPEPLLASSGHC
Chain of Transcription factor E2F1 (Homo sapiens) (Q01094 whole entry, looked up): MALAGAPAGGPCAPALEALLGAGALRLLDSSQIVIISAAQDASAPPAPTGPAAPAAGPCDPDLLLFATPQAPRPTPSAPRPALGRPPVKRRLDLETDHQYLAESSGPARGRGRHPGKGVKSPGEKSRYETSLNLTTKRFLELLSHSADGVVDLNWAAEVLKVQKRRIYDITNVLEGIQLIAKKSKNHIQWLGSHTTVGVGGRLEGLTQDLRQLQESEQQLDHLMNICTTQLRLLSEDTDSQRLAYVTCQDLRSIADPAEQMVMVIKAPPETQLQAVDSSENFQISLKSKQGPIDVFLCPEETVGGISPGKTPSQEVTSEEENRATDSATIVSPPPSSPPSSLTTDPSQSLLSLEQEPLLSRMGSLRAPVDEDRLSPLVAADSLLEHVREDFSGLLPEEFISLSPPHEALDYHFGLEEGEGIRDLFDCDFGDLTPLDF
Chain of Aryl hydrocarbon receptor (Homo sapiens) (P35869 whole entry, looked up): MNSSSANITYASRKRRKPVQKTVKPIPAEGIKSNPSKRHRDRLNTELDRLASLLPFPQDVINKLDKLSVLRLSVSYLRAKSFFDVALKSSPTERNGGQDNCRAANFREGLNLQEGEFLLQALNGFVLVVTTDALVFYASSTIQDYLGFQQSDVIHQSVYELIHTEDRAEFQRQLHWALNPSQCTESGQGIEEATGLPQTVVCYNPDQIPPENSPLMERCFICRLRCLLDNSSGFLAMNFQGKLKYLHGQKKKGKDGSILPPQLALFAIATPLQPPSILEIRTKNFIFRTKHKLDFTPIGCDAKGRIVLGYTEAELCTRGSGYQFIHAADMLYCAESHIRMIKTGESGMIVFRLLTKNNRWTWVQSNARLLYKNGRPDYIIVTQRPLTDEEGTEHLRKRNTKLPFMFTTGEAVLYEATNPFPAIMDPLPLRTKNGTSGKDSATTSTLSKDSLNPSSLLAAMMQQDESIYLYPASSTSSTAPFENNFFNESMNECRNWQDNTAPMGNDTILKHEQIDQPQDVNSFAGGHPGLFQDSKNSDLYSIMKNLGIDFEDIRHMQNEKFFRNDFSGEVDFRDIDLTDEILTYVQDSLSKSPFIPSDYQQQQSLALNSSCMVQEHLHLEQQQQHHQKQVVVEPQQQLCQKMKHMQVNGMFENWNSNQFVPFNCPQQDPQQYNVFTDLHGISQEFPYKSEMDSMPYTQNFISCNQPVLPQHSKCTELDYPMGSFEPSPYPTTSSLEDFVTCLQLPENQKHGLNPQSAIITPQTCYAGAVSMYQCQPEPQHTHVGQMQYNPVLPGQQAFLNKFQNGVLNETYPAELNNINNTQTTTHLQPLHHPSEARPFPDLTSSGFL

Consider `CC(C1CC1)C(O)(Cn1cncn1)c1ccc(Cl)cc1` (configuration not stated), for which the result in assay [1], in [2], in assay [3], in assay [4], in [5] and in [6] was inactive. Further, the outcome in assay [7], in [8], in assay [9], in [10], in assay [11] and in [12] was inactive. Moreover, the call in assay [13], in assay [15], in [16], in assay [17], in assay [18] and in assay [19] was inactive. Besides, the AC50 in assay [14] was 11.3 µM (active).
Consider `N#CSCSC#N`, for which the compound was classed as inactive in [1], in assay [2], in assay [3], in assay [4], in [5] and in [6]. Besides, the result in [7], in assay [8], in assay [9], in assay [10], in [11] and in assay [12] was inactive. The call in [13], in assay [14], in assay [15], in [20], in assay [16] and in assay [17] was inactive. Besides, the compound was classed as inactive in assay [18] and in [19].
Consider `CCCCSP(=O)(SCCCC)SCCCC`, for which the compound was called inactive in [1], in assay [3], in [4], in assay [5], in [6] and in [7]. In addition, the result in [8], in assay [9], in [10], in assay [11], in assay [12] and in assay [15] was inactive. Moreover, the outcome in assay [16] and in assay [18] was inactive. The concentration at half-maximal activity (AC50) was 157 µM (active) in [2]; 39.3 µM (active) in [13]; 72.9 µM (active) in assay [14]; 70.1 µM (active) in [20]; 40.1 µM (active) in assay [17]; 58.3 µM (active) in assay [19].
Consider `CN(C)NC(=O)CCC(=O)O`, for which the outcome in assay [1], in assay [2], in assay [3], in assay [4], in [5] and in [6] was inactive. In addition, the outcome in [7], in assay [8], in assay [9], in [10], in assay [11] and in assay [12] was inactive. The result in assay [13], in assay [14], in [15], in assay [20], in assay [16] and in assay [17] was inactive. Further, the result in [18] and in assay [19] was inactive.
In the case of `COc1cccc(C(=O)NN(C(=O)c2cc(C)cc(C)c2)C(C)(C)C)c1C`, the result in assay [1], in assay [2], in assay [3], in assay [4], in assay [5] and in [6] was inactive. The compound was classed as inactive in [7], in [8], in assay [9], in assay [10], in [11] and in assay [12]. The call in assay [13], in assay [15], in assay [17], in assay [18] and in assay [19] was inactive. Besides, the half-maximal activity concentration (AC50) is 50 µM (active) in assay [14] and 13.1 µM (active) in assay [16].
For `COP(=O)(OC)SCn1c(=O)oc2cc(Cl)cnc21`, the AC50 in assay [1] was 53.8 µM (active); in assay [3], 68.3 µM (active); in assay [4], 56.3 µM (active); in assay [6] it was 26.3 µM (active); in assay [11], 18.1 µM (active); in assay [14] it was 10.4 µM (active). Further, the call in [2], in [5], in assay [7], in [8], in assay [9] and in assay [10] was inactive. The outcome in assay [12], in assay [13], in assay [15], in [20], in assay [16] and in assay [17] was inactive. Besides, in [19], the outcome was inactive.
